This is an account of results in PubChem BioAssay (Tox21).

Molecules are shown by their SMILES. Several values for one entry are separate records, joined by “and”; a condition that tells them apart may be missing. Identical values can stand only once. Inconclusive results are not listed. Some compounds were tested as several samples or in several runs, with calls that do not always agree. Activity calls are given as the source filed them. Unless noted, calls follow the shape of the dose curve; as a rule, active = well fitted curve in the direction sought with a large enough effect in the repeat runs; inconclusive = weak or mixed curves; inactive = no such curve, though single readings can be large; an effect the other way counts as inactive or inconclusive.

Assay [1] deals with Progesterone receptor (Homo sapiens) (UniProt P06401). The assay can be described thus: qHTS assay to identify small molecule antagonists of the progesterone receptor (PR) signaling pathway (AID 1346795; active = well fitted inhibition curve with a large enough effect in the signal ratio in the repeat runs, not every such curve was filed as active; the % refers to the signal ratio; also: potency is read from the fitted curve at half-maximal effect). Summed up:
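Stimulus R5020 at 1 nM final; cells HEK293T PR-UAS-bla; medium with 2% charcoal-stripped FBS; compound exposure 16 hr at 37C, 5% CO2; detection by FRET beta-lactamase substrate, 2 hr, room temperature.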

The nature of assay [2]: qHTS assay to identify small molecule antagonists of the progesterone receptor (PR) signaling pathway - cell viability counter screen (AID 1346798). Also: series mostly up to about 92 µM; nearly all actives have a fitted effect of over 50% in size. The essentials:
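In the same plates used for the beta-lactamase readout, cell viability of compound- and R5020-treated PR-UAS-bla HEK293T cells (16 hr, 37C) was assessed by CellTiter-Glo luminescence.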

Assay [3] can be described thus: qHTS assay to identify small molecule agonists of the progesterone receptor (PR) signaling pathway - cell viability counter screen (AID 1346799; calls by dose curve; also: nearly all actives have a fitted effect of over 45% in size). Summed up: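 Multiplexed viability read: CellTiter-Glo luminescence, 30 min RT, following LiveBLAzer FRET measurement on PR-UAS-bla HEK293T cells exposed to compounds 16 hr.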
The nature of assay [4]: qHTS assay to identify small molecule antagonists of the TGF-beta/Smad signaling pathway - cell viability counter screen (AID 1346824). Also: nearly all actives have a fitted effect of over 50% in size. Summed up:
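Cytotoxicity counter-screen run in the same wells as the beta-lactamase Smad reporter read: CellTiter-Glo luminescence after 30 min at room temperature. HEK 293T SBE-bla cells had 5 hr compound exposure at 37 C with TGF-beta1 (0.25 ng/mL stock).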

Assay [5] is described as follows: qHTS assay to identify small molecule agonists of the TGF-beta/Smad signaling pathway - cell viability counter screen (AID 1346829). Also: top concentration of the series differs between compounds; nearly all actives have a fitted effect of over 45% in size. The essentials:
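Compound-treated SBE-bla HEK 293T cells (5 hr, 37 C) were assessed for viability with CellTiter-Glo in parallel with the reporter read.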

The nature of assay [6]: qHTS assay to identify small molecule agonists of the TGF-beta/Smad signaling pathway (AID 1346859; active = well fitted activation curve with a large enough effect in the signal ratio in the repeat runs, not every such curve was filed as active; the % refers to the signal ratio; also: series mostly up to about 77 µM). Summed up:
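Screening used HEK 293T SBE-bla cells at 4,000/well. Test agents: 5 hr, 37 C. Detection: FRET substrate, 2 hr RT, then excitation 405 nm with emissions at 460 and 530 nm.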

Assay [7] addresses Thyrotropin-releasing hormone receptor (Homo sapiens) (UniProt P34981). Description: qHTS assay to identify small molecule antagonists of the thyrotropin-releasing hormone receptor (TRHR) signaling pathway (AID 1346877; active = well fitted inhibition curve with a large enough effect in the repeat runs, not every such curve was filed as active; also: series mostly up to about 51 µM). The essentials:
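Kinetic fluorescence (3 min, 1 s resolution) following stimulation with TRH at 1 nM final; HEK293 cells bearing human TRHR; 5 min compound preincubation at RT; concentration-response over 15 points, triplicates.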

The target is the same in assay [8]. The assay can be described thus: qHTS assay to identify small molecule agonists of the thyrotropin-releasing hormone receptor (TRHR) signaling pathway (AID 1346891; calls by dose curve; also: series mostly up to about 58 µM). Summed up: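 Readout was intracellular calcium fluorescence in TRHR-Hek293 cells. Cells were incubated 18 h, dye-loaded 2 h at 37 °C, and treated with compound in agonist mode.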
Assay [9] in a line: Human pregnane X receptor (PXR) small molecule agonists, qHTS cell viability counter screen (AID 1346977). Also: nearly all actives have a fitted effect of over 50% in size. Also: potency is read from the fitted curve at half-maximal effect. The essentials: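 In each well, the PXR reporter HepG2 line was checked for viability: CellTiter-Fluor reagent added 23hr post-dosing, fluorescence read after 1hr incubation at 37C.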
Assay [10] can be described thus: Caspase-3/7 induction in HepG2 cells by small molecules, qHTS assay (AID 1346978). Also: nearly all actives have a fitted effect of over 15% in size. The essentials:
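Caspase-3/7 induction was measured by Caspase-Glo 3/7 luminescence (30 min, room temperature) after a 17 hr compound exposure of wild-type HepG2 cells seeded at 2,000 per well and pre-incubated 5 hr.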

Assay [11] is described as follows: Caspase-3/7 induction in CHO-K1 cells by small molecules, qHTS cell viability counter screen (AID 1346979). Also: nearly all actives have a fitted effect of over 35% in size. Also: potency is read from the fitted curve at half-maximal effect. The essentials: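 Following a 5hr settling period, CHO-K1 cells at 1,500 per well received DMSO-dissolved compounds. Cell viability was quantified 16hr later by CellTiter-Fluor fluorescence, measured after 1hr with reagent at 37C.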
A short description of assay [12]: Caspase-3/7 induction in CHO-K1 cells by small molecules, qHTS assay (AID 1346980). Also: nearly all actives have a fitted effect of over 15% in size. Also: potency is read from the fitted curve at half-maximal effect. Summed up:
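Luminescent Caspase-Glo 3/7 read (30min, room temperature) quantified apoptosis induction. Cells were wild-type CHO-K1, treated with compound for 17hr at 37 C and 5% CO2.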

Assay [13] can be described thus: Caspase-3/7 induction in HepG2 cells by small molecules, qHTS cell viability counter screen (AID 1346981). Also: nearly all actives have a fitted effect of over 30% in size. Also: potency is read from the fitted curve at half-maximal effect. Summed up:
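In this quantitative HTS counter screen, compounds delivered in DMSO were left on unmodified HepG2 cells for 16 hr at 37 C. Viability was then determined fluorometrically with CellTiter-Fluor, in parallel with caspase-3/7 induction in the same wells.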

Assay [14] deals with Cytochrome P450 2D6 (Homo sapiens) (UniProt P10635). The assay can be described thus: Cytochrome P450 Family 2 Subfamily D Member 6 (CYP2D6) small molecule antagonists: luciferase reporter qHTS assay (AID 1671196). Also: nearly all actives have a fitted effect of over 50% in size. Also: potency is read from the fitted curve at half-maximal effect. The essentials: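 Test chemicals meet CYP2D6 plus proluciferin substrate (10 min, RT); NADPH regenerating solution then drives turnover for 1 h. Detection reagent halts the reaction; luminescence measured after 20 min.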
Chain of Cytochrome P450 2D6 (Homo sapiens) (P10635 whole entry, looked up): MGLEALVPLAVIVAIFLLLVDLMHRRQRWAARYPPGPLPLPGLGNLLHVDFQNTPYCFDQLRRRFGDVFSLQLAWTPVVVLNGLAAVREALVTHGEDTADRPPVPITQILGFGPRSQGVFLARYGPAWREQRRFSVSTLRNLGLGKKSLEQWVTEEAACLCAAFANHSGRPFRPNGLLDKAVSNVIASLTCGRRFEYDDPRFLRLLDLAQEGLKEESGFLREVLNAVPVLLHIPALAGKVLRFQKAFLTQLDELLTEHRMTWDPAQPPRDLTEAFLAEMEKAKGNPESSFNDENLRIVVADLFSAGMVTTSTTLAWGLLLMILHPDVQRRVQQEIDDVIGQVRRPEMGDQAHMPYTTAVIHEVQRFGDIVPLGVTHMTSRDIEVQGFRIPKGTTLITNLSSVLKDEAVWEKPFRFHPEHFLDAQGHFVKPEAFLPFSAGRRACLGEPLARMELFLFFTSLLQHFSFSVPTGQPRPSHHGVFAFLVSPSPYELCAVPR

For assay [15], the target named is Cytochrome P450 2C19 (Homo sapiens) (UniProt P33261). The assay can be described thus: Cytochrome P450 Family 2 Subfamily C Member 19 (CYP2C19) small molecule antagonists: luciferase reporter qHTS assay (AID 1671197). Also: nearly all actives have a fitted effect of over 65% in size. Also: potency is read from the fitted curve at half-maximal effect. Summed up: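 P450-Glo CYP2C19 screening system; proluciferin substrate; DMSO compound stocks; 10 min RT preincubation; NADPH regeneration, 1 h at 37C; luciferin detection reagent, 20 min RT; luminescence as RLU.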
Chain of Cytochrome P450 2C19 (Homo sapiens) (P33261 whole entry, looked up): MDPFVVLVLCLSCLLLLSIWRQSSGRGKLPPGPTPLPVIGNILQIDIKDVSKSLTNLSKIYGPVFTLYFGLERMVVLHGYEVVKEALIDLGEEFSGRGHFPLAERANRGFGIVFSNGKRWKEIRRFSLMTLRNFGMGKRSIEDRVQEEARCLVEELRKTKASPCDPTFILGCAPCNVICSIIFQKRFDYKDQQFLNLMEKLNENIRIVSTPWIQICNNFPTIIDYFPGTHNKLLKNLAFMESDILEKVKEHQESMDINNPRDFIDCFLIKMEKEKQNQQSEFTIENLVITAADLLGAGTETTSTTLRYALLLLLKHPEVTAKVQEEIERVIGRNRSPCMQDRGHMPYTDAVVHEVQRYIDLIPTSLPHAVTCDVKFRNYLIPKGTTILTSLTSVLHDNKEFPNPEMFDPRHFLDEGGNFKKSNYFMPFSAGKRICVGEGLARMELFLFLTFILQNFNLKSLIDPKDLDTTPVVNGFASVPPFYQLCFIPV

Assay [16] deals with Nuclear receptor subfamily 1 group I member 2 (Homo sapiens) (UniProt O75469). Description: Human pregnane X receptor (PXR) small molecule agonists, qHTS assay (AID 1346982). Also: nearly all actives have a fitted effect of over 35% in size. The essentials: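 Reporter HepG2 cells expressing PXR-Luc are cultured in charcoal-stripped FBS (5%), treated with compounds for 24 hr at 37 C, and assayed by ONE-Glo luminescence after 30 min at room temperature.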
Chain of Nuclear receptor subfamily 1 group I member 2 (Homo sapiens) (O75469 whole entry, looked up): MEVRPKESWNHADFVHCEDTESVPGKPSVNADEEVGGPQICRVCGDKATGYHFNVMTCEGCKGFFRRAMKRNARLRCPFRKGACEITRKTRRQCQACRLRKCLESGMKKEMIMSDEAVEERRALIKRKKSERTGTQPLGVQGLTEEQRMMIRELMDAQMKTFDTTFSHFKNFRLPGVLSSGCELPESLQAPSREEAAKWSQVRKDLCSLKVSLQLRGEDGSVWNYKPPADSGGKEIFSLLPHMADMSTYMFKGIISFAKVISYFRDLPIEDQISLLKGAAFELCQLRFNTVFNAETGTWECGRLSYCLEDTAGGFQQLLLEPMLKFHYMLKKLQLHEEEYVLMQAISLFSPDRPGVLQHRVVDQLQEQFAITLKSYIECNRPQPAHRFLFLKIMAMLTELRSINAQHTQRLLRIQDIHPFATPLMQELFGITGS

The target in assay [17] is Cytochrome P450 2C9 (Homo sapiens) (UniProt P11712). The assay can be described thus: Cytochrome P450 Family 2 Subfamily C Member 9 (CYP2C9) small molecule antagonists: luciferase reporter qHTS assay (AID 1671198). Also: nearly all actives have a fitted effect of over 50% in size. Also: potency is read from the fitted curve at half-maximal effect. The essentials:
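Enzyme-substrate mix preincubated with compound 10 min at room temperature; reaction started with NADPH regeneration solution, 1 h 37C. Luminescent luciferin product read after 20 min detection reagent.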

Assay [18] concerns the target Nuclear receptor subfamily 1 group I member 2 (Rattus norvegicus) (UniProt Q9R1A7). Description: Rat pregnane X receptor (rPXR) activation by small molecules, qHTS assay (AID 1346983). Also: nearly all actives have a fitted effect of over 20% in size. Particulars: rPXR luciferase reporter cells, One-Glo luminescence, 24 h; stronger effect = higher value. Summed up:
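Luminescent readout (One-Glo luciferase, 30 min room temperature) followed 24 hr compound treatment at 37 C of rPXR cells plated 2,000 per well and preincubated 5hr; qHTS format with compounds delivered in DMSO.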

For assay [19], the target named is Nuclear receptor subfamily 1 group I member 2 (Homo sapiens) (UniProt O75469). The assay can be described thus: CYP3A4 induction through human pregnane X receptor (PXR) by small molecules, qHTS assay (AID 1346984). Also: nearly all actives have a fitted effect of over 40% in size. The essentials: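 Induction measured in HepG2-based DPX-2 cells co-expressing human PXR and a CYP3A4 promoter-driven luciferase. After a 24-hour compound exposure, cells received CYP3A4 luciferin substrate at 3uM final for 3 hours, and light output was then recorded.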

Assay [20] has the same target. The assay can be described thus: Human pregnane X receptor (PXR) activation by small molecules, qHTS assay (AID 1346985). Also: nearly all actives have a fitted effect of over 40% in size. Summed up:
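DPX-2 cells (HepG2 co-transfected with a PXR response element and a CYP3A4-promoter luciferase construct) were seeded at 2,000 per well, rested 5 hr at 37C, then exposed to DMSO-dissolved compounds for 24 hr. Activation was read as luciferase luminescence.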
% is scaled to controls: 0 for no effect and ±100 for the full control effect.

Chain of Progesterone receptor (Homo sapiens) (P06401 whole entry, looked up): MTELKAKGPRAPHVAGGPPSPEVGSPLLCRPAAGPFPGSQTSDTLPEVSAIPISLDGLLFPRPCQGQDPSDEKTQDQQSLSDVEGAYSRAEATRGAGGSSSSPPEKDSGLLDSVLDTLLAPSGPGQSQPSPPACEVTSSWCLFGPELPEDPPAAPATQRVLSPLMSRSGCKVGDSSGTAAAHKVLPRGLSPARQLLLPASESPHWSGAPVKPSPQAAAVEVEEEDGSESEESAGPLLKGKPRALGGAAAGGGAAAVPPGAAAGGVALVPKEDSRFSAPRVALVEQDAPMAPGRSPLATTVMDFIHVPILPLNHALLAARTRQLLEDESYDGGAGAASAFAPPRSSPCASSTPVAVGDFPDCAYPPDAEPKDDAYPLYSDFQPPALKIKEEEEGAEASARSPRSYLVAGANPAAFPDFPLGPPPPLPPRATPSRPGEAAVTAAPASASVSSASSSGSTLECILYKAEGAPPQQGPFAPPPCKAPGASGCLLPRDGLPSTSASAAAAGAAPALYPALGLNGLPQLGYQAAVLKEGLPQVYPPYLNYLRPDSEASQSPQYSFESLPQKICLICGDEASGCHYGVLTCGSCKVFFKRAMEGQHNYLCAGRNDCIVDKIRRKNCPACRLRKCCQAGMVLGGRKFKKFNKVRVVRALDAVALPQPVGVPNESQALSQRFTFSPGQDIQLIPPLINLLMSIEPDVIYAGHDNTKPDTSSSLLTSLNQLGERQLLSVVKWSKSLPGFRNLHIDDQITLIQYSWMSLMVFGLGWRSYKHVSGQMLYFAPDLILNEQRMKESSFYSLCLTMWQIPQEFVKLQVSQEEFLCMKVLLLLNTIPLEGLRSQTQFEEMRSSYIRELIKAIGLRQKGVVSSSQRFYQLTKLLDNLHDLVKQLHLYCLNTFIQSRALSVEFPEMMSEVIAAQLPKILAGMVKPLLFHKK
Chain of Thyrotropin-releasing hormone receptor (Homo sapiens) (P34981 whole entry, looked up): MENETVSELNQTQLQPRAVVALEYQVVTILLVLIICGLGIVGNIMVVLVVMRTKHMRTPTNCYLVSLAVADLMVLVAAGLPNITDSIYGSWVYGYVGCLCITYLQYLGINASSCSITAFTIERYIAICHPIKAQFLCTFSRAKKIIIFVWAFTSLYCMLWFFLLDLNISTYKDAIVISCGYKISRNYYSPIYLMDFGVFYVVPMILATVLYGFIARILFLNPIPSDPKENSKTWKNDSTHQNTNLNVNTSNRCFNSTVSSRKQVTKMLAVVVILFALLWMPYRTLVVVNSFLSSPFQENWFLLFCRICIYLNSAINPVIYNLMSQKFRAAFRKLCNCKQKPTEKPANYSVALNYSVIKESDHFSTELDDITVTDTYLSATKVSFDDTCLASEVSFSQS
Chain of Cytochrome P450 2C9 (Homo sapiens) (P11712 whole entry, looked up): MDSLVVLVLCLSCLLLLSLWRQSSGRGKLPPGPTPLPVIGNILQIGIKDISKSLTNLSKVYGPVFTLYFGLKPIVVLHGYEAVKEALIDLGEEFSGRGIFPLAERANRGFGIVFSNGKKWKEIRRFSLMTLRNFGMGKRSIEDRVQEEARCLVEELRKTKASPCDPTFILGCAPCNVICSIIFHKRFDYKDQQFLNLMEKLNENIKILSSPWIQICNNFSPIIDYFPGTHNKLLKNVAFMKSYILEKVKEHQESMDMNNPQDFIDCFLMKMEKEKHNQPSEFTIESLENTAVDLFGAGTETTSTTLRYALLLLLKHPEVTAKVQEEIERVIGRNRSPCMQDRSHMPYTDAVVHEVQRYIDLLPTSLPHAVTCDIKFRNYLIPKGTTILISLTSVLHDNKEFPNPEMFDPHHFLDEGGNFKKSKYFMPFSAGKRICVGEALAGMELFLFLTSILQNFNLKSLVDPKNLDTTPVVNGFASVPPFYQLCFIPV
Chain of Nuclear receptor subfamily 1 group I member 2 (Rattus norvegicus) (Q9R1A7 whole entry, looked up): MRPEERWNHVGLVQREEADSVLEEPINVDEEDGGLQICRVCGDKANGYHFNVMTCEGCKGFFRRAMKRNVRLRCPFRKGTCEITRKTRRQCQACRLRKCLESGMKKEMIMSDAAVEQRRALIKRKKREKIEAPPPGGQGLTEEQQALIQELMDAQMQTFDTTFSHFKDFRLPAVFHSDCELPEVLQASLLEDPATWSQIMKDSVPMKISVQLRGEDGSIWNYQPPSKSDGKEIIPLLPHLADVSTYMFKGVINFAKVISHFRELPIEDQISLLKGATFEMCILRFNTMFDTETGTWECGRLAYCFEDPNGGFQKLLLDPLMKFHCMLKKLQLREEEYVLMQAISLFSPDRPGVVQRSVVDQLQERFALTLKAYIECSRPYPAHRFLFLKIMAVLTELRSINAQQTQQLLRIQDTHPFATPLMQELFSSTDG

On to `CC(=O)C1=C(C)[C@@H]2C[C@@]3(C1)[C@H](C)CC[C@H]3C2(C)C`, for which the Potency result in assay [1], in assay [2], in [3], in assay [4], in assay [5] and in assay [7] was “inactive” throughout. For the same compound, the Potency entry in assay [8], in assay [9], in assay [10], in [11], in assay [12] and in [13] was “inactive” in each case. In addition, the Potency entry in assay [14] was “inactive”. Moreover, the call in [6] was inactive. Besides, in assay [15], the Potency was 93.5 µM (active) and 39.9 µM (active).

Consider `O=C(Cl)c1cccc(C(=O)Cl)c1`, for which the Potency result in assay [1], in [2], in assay [3], in assay [4], in assay [5] and in [7] was “inactive” each time. The Potency entry in [8], in [9], in assay [10], in assay [12], in assay [13] and in [14] was “inactive” in each case. In addition, the outcome in assay [6] was inactive. Also, in [15], the Potency is 79.6 µM (active) and inactive.

Turning to `Cc1cc(C(C)(C)C)c(O)c(C(C)(C)C)c1`, the Potency entry in assay [1], in [2], in assay [3], in assay [4], in [5] and in assay [7] was “inactive” each time. Also, the Potency result in assay [8], in [9], in assay [10], in assay [11], in assay [12] and in assay [13] was “inactive” in each case. Also, the Potency entry in assay [16], in [14] and in assay [15] was “inactive” throughout. Moreover, the compound was called inactive in assay [6]. Moreover, the Potency in [17] was 35.7 µM (active) and inactive.

For `CCCCN(CCO)CCCC`, the Potency result in assay [1], in [2], in assay [3], in assay [4], in assay [5] and in assay [7] was “inactive” in each case. Besides, the Potency result in assay [8], in assay [9], in assay [10], in assay [12] and in [13] was “inactive” each time. Moreover, the compound was classed as inactive in [6]. Besides, the Potency in [14] is 36.4 µM (active).

Regarding `COC(=O)/C=C/c1ccccc1`, the Potency result in [1], in assay [2], in assay [3], in [4], in assay [5] and in assay [7] was “inactive” throughout. Also, the Potency result in assay [8], in [9], in [10], in assay [11], in assay [12] and in assay [13] was “inactive” throughout. The Potency entry in assay [16], in assay [15] and in assay [17] was “inactive” each time. The compound was classed as inactive in assay [6]. The Potency in assay [14] was 35.6 µM (active) and inactive.

Turning to `COc1ccc(Cc2cnc(N)nc2N)cc1OC`, the Potency result in assay [1], in [2], in [3], in assay [4], in assay [5] and in assay [7] was “inactive” each time. The Potency result in assay [8], in [9], in [10], in assay [11], in assay [12] and in [13] was “inactive” throughout. Further, the Potency result in assay [16], in assay [19], in assay [20], in assay [14], in [15] and in assay [17] was “inactive” throughout. Also, in [6], the call was inactive. Besides, in assay [18], the max activation was 10.3% (inactive).

On to `CC[C@H]1CN2CCc3cc(OC)c(OC)cc3[C@@H]2C[C@@H]1C[C@H]1NCCc2cc(OC)c(OC)cc21`, for which the Potency was 0.772 µM (active) in assay [1]; 24.4 nM (active) and 10.6 nM (active) in [9]; 27.4 nM (active) and 13.3 nM (active) in [11]; 30.7 µM (active) and inactive in [12]; 48.7 nM (active) and 16.8 nM (active) in assay [13]; 40.1 µM (active) in assay [14]. The Potency result in assay [2], in [3], in [4], in assay [5], in [10] and in [19] was “inactive” in each case. Besides, the Potency entry in assay [20] and in [17] was “inactive” in each case. Moreover, the result in assay [6] was inactive. In assay [18], the max activation was -15.9% (inactive).
